# Reference: publication PMC11006913
# Where a chain is given by its changes, count along the chain named.
# Legend:
# Assay in all cases: PBM; 200 nM protein, PBS
# Settings in all cases: dsDNA, one strand shown
# CRX [1] = biological target: CRX (Homo sapiens, UniProt O43186 26-111)
# SIX6 [2] = biological target: T1, SIX6 (Homo sapiens, UniProt O95475 114-200, L167I)
# T1 sequence: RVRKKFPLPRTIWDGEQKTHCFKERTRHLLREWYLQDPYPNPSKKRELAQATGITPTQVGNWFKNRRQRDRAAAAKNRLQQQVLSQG
# SIX6 [3] = biological target: T2, SIX6 (Homo sapiens, UniProt O95475 114-200, L143V)
# T2 sequence: T1 sequence with L30V, I54L
# ALX4 [4] = biological target: ALX4 (Homo sapiens, UniProt Q9H161 200-286)
# SIX6 [5] = biological target: T3, SIX6 (Homo sapiens, UniProt O95475 114-200, H141N)
# T3 sequence: T1 sequence with H28N, I54L
# SIX6 [6] = biological target: T4, SIX6 (Homo sapiens, UniProt O95475 114-200, T165P)
# T4 sequence: T1 sequence with T52P, I54L
# SIX6 [7] = biological target: T5, SIX6 (Homo sapiens, UniProt O95475 114-200, L167M)
# T5 sequence: T1 sequence with I54M
# SIX6 [8] = biological target: T6, SIX6 (Homo sapiens, UniProt O95475 114-200, L143M)
# T6 sequence: T1 sequence with L30M, I54L
# SIX6 [9] = biological target: T7, SIX6 (Homo sapiens, UniProt O95475 114-200, L143I)
# T7 sequence: T1 sequence with L30I, I54L
# ALX4 [10] = biological target: ALX4 (Homo sapiens, UniProt Q9H161 200-286, Q225E)
# SIX6 [11] = biological target: T8, SIX6 (Homo sapiens, UniProt O95475 114-200, T165G)
# T8 sequence: T1 sequence with T52G, I54L
# SIX6 [12] = biological target: T9, SIX6 (Homo sapiens, UniProt O95475 114-200, T139Q)
# T9 sequence: T1 sequence with T26Q, I54L
# CRX [13] = biological target: CRX (Homo sapiens, UniProt O43186 26-111, E42D)
# SIX6 [14] = biological target: T10, SIX6 (Homo sapiens, UniProt O95475 114-200, T165A)
# T10 sequence: T1 sequence with T52A, I54L
# SIX6 [15] = biological target: T11, SIX6 (Homo sapiens, UniProt O95475 114-200, L167V)
# T11 sequence: T1 sequence with I54V
# SIX6 [16] = biological target: T12, SIX6 (Homo sapiens, UniProt O95475 114-200)
# T12 sequence: T1 sequence with I54L
# SIX6 [17] = biological target: T13, SIX6 (Homo sapiens, UniProt O95475 114-200, T165I)
# T13 sequence: T1 sequence with T52I, I54L
# CRX [18] = biological target: CRX (Homo sapiens, UniProt O43186 26-111, R41L)
# VENTX [19] = biological target: T14, VENTX (Homo sapiens, UniProt O95231 78-163, R121Q)
# T14 sequence: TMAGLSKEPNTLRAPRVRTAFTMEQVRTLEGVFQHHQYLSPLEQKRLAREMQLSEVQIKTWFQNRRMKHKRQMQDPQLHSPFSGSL
# VENTX [20] = biological target: T15, VENTX (Homo sapiens, UniProt O95231 78-163)
# T15 sequence: T14 sequence with Q44R
# VENTX [21] = biological target: T16, VENTX (Homo sapiens, UniProt O95231 78-163, Y115F)
# T16 sequence: T14 sequence with Y38F, Q44R
# HOXA4 [22] = biological target: HOXA4 (Homo sapiens, UniProt Q00056 201-287, W262R)
# PRRX1 [23] = biological target: PRRX1 (Homo sapiens, UniProt P54821 80-166, F113S)
# HOXA4 [24] = biological target: HOXA4 (Homo sapiens, UniProt Q00056 201-287, R217L)
# HOXA4 [25] = biological target: HOXA4 (Homo sapiens, UniProt Q00056 201-287)
# HOXA4 [26] = biological target: HOXA4 (Homo sapiens, UniProt Q00056 201-287, W262F)
# PRRX1 [27] = biological target: PRRX1 (Homo sapiens, UniProt P54821 80-166)
# PITX2 = PITX2 (Homo sapiens, UniProt Q99697 72-157)
# HOXC9 [28] = biological target: HOXC9 (Homo sapiens, UniProt P31274 178-260, K195R)
# NKX2-6 = biological target: T17, NKX2-6 (Homo sapiens, UniProt A6NCS4 118-204, R150C)
# T17 sequence: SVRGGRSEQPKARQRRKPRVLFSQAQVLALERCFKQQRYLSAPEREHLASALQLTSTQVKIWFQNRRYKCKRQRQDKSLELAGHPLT
# HOXC9 [29] = biological target: HOXC9 (Homo sapiens, UniProt P31274 178-260)
# HOXC9 [30] = biological target: HOXC9 (Homo sapiens, UniProt P31274 178-260, R193K)
# HOXC9 [31] = biological target: HOXC9 (Homo sapiens, UniProt P31274 178-260, R222W)
# HOXA2 [32] = biological target: HOXA2 (Homo sapiens, UniProt O43364 129-215, R185T)
# HOXA2 [33] = biological target: HOXA2 (Homo sapiens, UniProt O43364 129-215, R185K)
# Sequence of HOXA2 (Homo sapiens, UniProt O43364 129-215, R185K) (O43364 129-215 R185K): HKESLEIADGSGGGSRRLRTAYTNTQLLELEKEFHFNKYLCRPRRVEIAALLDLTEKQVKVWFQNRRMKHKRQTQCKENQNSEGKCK
# Sequence of CRX (Homo sapiens, UniProt O43186 26-111, E42D) (O43186 26-111 E42D): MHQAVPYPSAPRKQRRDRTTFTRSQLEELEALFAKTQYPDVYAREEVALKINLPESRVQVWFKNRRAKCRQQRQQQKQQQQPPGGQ
# Sequence of CRX (Homo sapiens, UniProt O43186 26-111, R41L) (O43186 26-111 R41L): as the sequence (O43186 26-111 E42D) above, with R16L, D17E counted along it
# Sequence of CRX (Homo sapiens, UniProt O43186 26-111) (O43186 26-111): as the sequence (O43186 26-111 E42D) above, with D17E counted along it
# Sequence of HOXA4 (Homo sapiens, UniProt Q00056 201-287) (Q00056 201-287): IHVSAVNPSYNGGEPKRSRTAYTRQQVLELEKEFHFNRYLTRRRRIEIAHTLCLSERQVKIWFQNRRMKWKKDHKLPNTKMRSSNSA
# Sequence of HOXA4 (Homo sapiens, UniProt Q00056 201-287, W262R) (Q00056 201-287 W262R): as the sequence (Q00056 201-287) above, with W62R counted along it
# Sequence of HOXC9 (Homo sapiens, UniProt P31274 178-260, R193K) (P31274 178-260 R193K): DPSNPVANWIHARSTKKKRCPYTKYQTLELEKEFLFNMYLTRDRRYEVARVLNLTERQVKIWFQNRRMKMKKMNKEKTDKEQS
# Sequence of PRRX1 (Homo sapiens, UniProt P54821 80-166) (P54821 80-166): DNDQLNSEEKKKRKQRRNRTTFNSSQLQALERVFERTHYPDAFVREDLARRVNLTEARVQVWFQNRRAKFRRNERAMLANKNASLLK
# Sequence of HOXC9 (Homo sapiens, UniProt P31274 178-260) (P31274 178-260): as the sequence (P31274 178-260 R193K) above, with K16R counted along it
# Sequence of HOXA4 (Homo sapiens, UniProt Q00056 201-287, R217L) (Q00056 201-287 R217L): as the sequence (Q00056 201-287) above, with R17L counted along it
# Sequence of HOXC9 (Homo sapiens, UniProt P31274 178-260, K195R) (P31274 178-260 K195R): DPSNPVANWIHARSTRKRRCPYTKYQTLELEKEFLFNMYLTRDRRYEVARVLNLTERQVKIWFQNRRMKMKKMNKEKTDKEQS
# Sequence of PRRX1 (Homo sapiens, UniProt P54821 80-166, F113S) (P54821 80-166 F113S): as the sequence (P54821 80-166) above, with F34S counted along it
# Sequence of HOXA4 (Homo sapiens, UniProt Q00056 201-287, W262F) (Q00056 201-287 W262F): as the sequence (Q00056 201-287) above, with W62F counted along it
# Sequence of HOXC9 (Homo sapiens, UniProt P31274 178-260, R222W) (P31274 178-260 R222W): as the sequence (P31274 178-260 R193K) above, with K16R, R45W counted along it
# Sequence of HOXA2 (Homo sapiens, UniProt O43364 129-215, R185T) (O43364 129-215 R185T): as the sequence (O43364 129-215 R185K) above, with K57T counted along it
# Sequence of ALX4 (Homo sapiens, UniProt Q9H161 200-286, Q225E) (Q9H161 200-286 Q225E): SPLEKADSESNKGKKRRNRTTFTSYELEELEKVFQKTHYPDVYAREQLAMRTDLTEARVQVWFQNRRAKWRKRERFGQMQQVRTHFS
# Sequence of ALX4 (Homo sapiens, UniProt Q9H161 200-286) (Q9H161 200-286): as the sequence (Q9H161 200-286 Q225E) above, with E26Q counted along it
sequence,measurement,setting,value
CGCACCGC,binding signal,CRX [1],"8.16 upbm affinity estimate (log intensity, higher = more binding, comparable within an allelic series)"
same,binding signal,SIX6 [2],"8.91 upbm affinity estimate (log intensity, higher = more binding, comparable within an allelic series)"
same,binding signal,SIX6 [3],"8.89 upbm affinity estimate (log intensity, higher = more binding, comparable within an allelic series)"
same,binding signal,ALX4 [4],"8.06 upbm affinity estimate (log intensity, higher = more binding, comparable within an allelic series)"
same,binding signal,SIX6 [5],"8.95 upbm affinity estimate (log intensity, higher = more binding, comparable within an allelic series)"
same,binding signal,SIX6 [6],"8.88 upbm affinity estimate (log intensity, higher = more binding, comparable within an allelic series)"
same,binding signal,SIX6 [7],"8.89 upbm affinity estimate (log intensity, higher = more binding, comparable within an allelic series)"
same,binding signal,SIX6 [8],"8.96 upbm affinity estimate (log intensity, higher = more binding, comparable within an allelic series)"
same,binding signal,SIX6 [9],"9 upbm affinity estimate (log intensity, higher = more binding, comparable within an allelic series)"
same,binding signal,ALX4 [10],"8.31 upbm affinity estimate (log intensity, higher = more binding, comparable within an allelic series)"
same,binding signal,SIX6 [11],"9.05 upbm affinity estimate (log intensity, higher = more binding, comparable within an allelic series)"
same,binding signal,SIX6 [12],"9.17 upbm affinity estimate (log intensity, higher = more binding, comparable within an allelic series)"
same,binding signal,CRX [13],"8.2 upbm affinity estimate (log intensity, higher = more binding, comparable within an allelic series)"
same,binding signal,SIX6 [14],"8.98 upbm affinity estimate (log intensity, higher = more binding, comparable within an allelic series)"
same,binding signal,SIX6 [15],"8.96 upbm affinity estimate (log intensity, higher = more binding, comparable within an allelic series)"
same,binding signal,SIX6 [16],"8.97 upbm affinity estimate (log intensity, higher = more binding, comparable within an allelic series)"
same,binding signal,SIX6 [17],"8.85 upbm affinity estimate (log intensity, higher = more binding, comparable within an allelic series)"
same,binding signal,CRX [18],"8.26 upbm affinity estimate (log intensity, higher = more binding, comparable within an allelic series)"
CCCCTGGA,binding signal,CRX [1],"8.32 upbm affinity estimate (log intensity, higher = more binding, comparable within an allelic series)"
same,binding signal,VENTX [19],"7.92 upbm affinity estimate (log intensity, higher = more binding, comparable within an allelic series)"
same,binding signal,VENTX [20],"7.83 upbm affinity estimate (log intensity, higher = more binding, comparable within an allelic series)"
same,binding signal,VENTX [21],"8.01 upbm affinity estimate (log intensity, higher = more binding, comparable within an allelic series)"
same,binding signal,CRX [13],"8.46 upbm affinity estimate (log intensity, higher = more binding, comparable within an allelic series)"
same,binding signal,CRX [18],"8.4 upbm affinity estimate (log intensity, higher = more binding, comparable within an allelic series)"
GGGGCTCA,binding signal,CRX [1],"9.96 upbm affinity estimate (log intensity, higher = more binding, comparable within an allelic series)"
same,binding signal,HOXA4 [22],"9.76 upbm affinity estimate (log intensity, higher = more binding, comparable within an allelic series)"
same,binding signal,PRRX1 [23],"9.31 upbm affinity estimate (log intensity, higher = more binding, comparable within an allelic series)"
same,binding signal,HOXA4 [24],"9.78 upbm affinity estimate (log intensity, higher = more binding, comparable within an allelic series)"
same,binding signal,CRX [13],"9.8 upbm affinity estimate (log intensity, higher = more binding, comparable within an allelic series)"
same,binding signal,HOXA4 [25],"9.76 upbm affinity estimate (log intensity, higher = more binding, comparable within an allelic series)"
same,binding signal,HOXA4 [26],"9.78 upbm affinity estimate (log intensity, higher = more binding, comparable within an allelic series)"
same,binding signal,PRRX1 [27],"9.52 upbm affinity estimate (log intensity, higher = more binding, comparable within an allelic series)"
CAGATTAG,binding signal,CRX [1],"13.1 upbm affinity estimate (log intensity, higher = more binding, comparable within an allelic series)"
same,binding signal,VENTX [19],"10.6 upbm affinity estimate (log intensity, higher = more binding, comparable within an allelic series)"
same,binding signal,VENTX [21],"10.7 upbm affinity estimate (log intensity, higher = more binding, comparable within an allelic series)"
same,binding signal,CRX [13],"13.1 upbm affinity estimate (log intensity, higher = more binding, comparable within an allelic series)"
same,binding signal,PITX2,"12.3 upbm affinity estimate (log intensity, higher = more binding, comparable within an allelic series)"
same,binding signal,CRX [18],"12.6 upbm affinity estimate (log intensity, higher = more binding, comparable within an allelic series)"
GGGGACCC,binding signal,CRX [1],"8.16 upbm affinity estimate (log intensity, higher = more binding, comparable within an allelic series)"
same,binding signal,HOXC9 [28],"9.36 upbm affinity estimate (log intensity, higher = more binding, comparable within an allelic series)"
same,binding signal,NKX2-6,"9.43 upbm affinity estimate (log intensity, higher = more binding, comparable within an allelic series)"
same,binding signal,CRX [13],"8.31 upbm affinity estimate (log intensity, higher = more binding, comparable within an allelic series)"
same,binding signal,HOXC9 [29],"9.5 upbm affinity estimate (log intensity, higher = more binding, comparable within an allelic series)"
same,binding signal,PITX2,"7.78 upbm affinity estimate (log intensity, higher = more binding, comparable within an allelic series)"
same,binding signal,HOXC9 [30],"9.41 upbm affinity estimate (log intensity, higher = more binding, comparable within an allelic series)"
same,binding signal,HOXC9 [31],"9.52 upbm affinity estimate (log intensity, higher = more binding, comparable within an allelic series)"
same,binding signal,CRX [18],"8.26 upbm affinity estimate (log intensity, higher = more binding, comparable within an allelic series)"
GTGGATTA,binding signal,CRX [1],"13.3 upbm affinity estimate (log intensity, higher = more binding, comparable within an allelic series)"
same,binding signal,HOXA4 [22],"10.2 upbm affinity estimate (log intensity, higher = more binding, comparable within an allelic series)"
same,binding signal,CRX [13],"13.3 upbm affinity estimate (log intensity, higher = more binding, comparable within an allelic series)"
same,binding signal,PITX2,"13.2 upbm affinity estimate (log intensity, higher = more binding, comparable within an allelic series)"
same,binding signal,HOXA4 [25],"10.8 upbm affinity estimate (log intensity, higher = more binding, comparable within an allelic series)"
same,binding signal,CRX [18],"13.1 upbm affinity estimate (log intensity, higher = more binding, comparable within an allelic series)"
GAGGTACC,binding signal,CRX [1],"8.08 upbm affinity estimate (log intensity, higher = more binding, comparable within an allelic series)"
same,binding signal,VENTX [19],"8.02 upbm affinity estimate (log intensity, higher = more binding, comparable within an allelic series)"
same,binding signal,VENTX [20],"8.04 upbm affinity estimate (log intensity, higher = more binding, comparable within an allelic series)"
same,binding signal,VENTX [21],"8.14 upbm affinity estimate (log intensity, higher = more binding, comparable within an allelic series)"
same,binding signal,CRX [13],"8.18 upbm affinity estimate (log intensity, higher = more binding, comparable within an allelic series)"
same,binding signal,CRX [18],"8.17 upbm affinity estimate (log intensity, higher = more binding, comparable within an allelic series)"
AGGCCTTA,binding signal,CRX [1],"10.1 upbm affinity estimate (log intensity, higher = more binding, comparable within an allelic series)"
same,binding signal,CRX [13],"9.82 upbm affinity estimate (log intensity, higher = more binding, comparable within an allelic series)"
GTGATTAA,binding signal,CRX [1],"12.3 upbm affinity estimate (log intensity, higher = more binding, comparable within an allelic series)"
same,binding signal,VENTX [21],"11.5 upbm affinity estimate (log intensity, higher = more binding, comparable within an allelic series)"
same,binding signal,HOXA2 [32],"12.7 upbm affinity estimate (log intensity, higher = more binding, comparable within an allelic series)"
same,binding signal,CRX [13],"12.2 upbm affinity estimate (log intensity, higher = more binding, comparable within an allelic series)"
same,binding signal,HOXA2 [33],"13.2 upbm affinity estimate (log intensity, higher = more binding, comparable within an allelic series)"
same,binding signal,CRX [18],"11.7 upbm affinity estimate (log intensity, higher = more binding, comparable within an allelic series)"
